Measurements as given in PMC11062922 (Nature Chemical Biology, 2023).
Where two headings read alike, the source gives them in different places.

What was measured:
MARK4 = conditions: read-out: apparent Kd, n = 1
NTRK1 = conditions: read-out: apparent Kd, n = 1
[1] = compound concentrations:100 nM and 1000 nM (sheet 'Lestaurtinib' of Supplementary Table 1),run:Lestaurtinib_02572_R1,Plate:MR015
[2] = compound concentrations:100 nM and 1000 nM (sheet 'Lestaurtinib' of Supplementary Table 1),run:Lestaurtinib_02584_R2,Plate:MR017
[3] = compound concentrations:100 nM and 1000 nM (sheet 'Lestaurtinib' of Supplementary Table 1),run:Lestaurtinib_02601_R1,Plate:MR018
[4] = compound concentrations:100 nM and 1000 nM (sheet 'Lestaurtinib' of Supplementary Table 1),run:Lestaurtinib_02601_R3,Plate:MR018

Lestaurtinib
potency estimated from few doses (MARK4; [1]): 115 nM
potency estimated from few doses (MARK4; compound concentrations:100 nM and 1000 nM (sheet 'Lestaurtinib' of Supplementary Table 1),run:Lestaurtinib_02577_R1,Plate:MR016): 141 nM
potency estimated from few doses (MARK4; compound concentrations:100 nM and 1000 nM (sheet 'Lestaurtinib' of Supplementary Table 1),run:Lestaurtinib_02577_R3,Plate:MR016): 199 nM
potency estimated from few doses (MARK4; compound concentrations:100 nM and 1000 nM (sheet 'Lestaurtinib' of Supplementary Table 1),run:Lestaurtinib_02584_R1,Plate:MR017): 85.5 nM
potency estimated from few doses (MARK4; [2]): 74.7 nM
potency estimated from few doses (MARK4; compound concentrations:100 nM and 1000 nM (sheet 'Lestaurtinib' of Supplementary Table 1),run:Lestaurtinib_02584_R3,Plate:MR017): 80.1 nM
potency estimated from few doses (MARK4; [3]): 90.9 nM
potency estimated from few doses (MARK4; [4]): 93.4 nM
potency estimated from few doses (MARK4; compound concentrations:100 nM and 1000 nM (sheet 'Lestaurtinib' of Supplementary Table 1),run:Lestaurtinib_02606_R3,Plate:MR019): 115 nM
potency estimated from few doses (MARK4; compound concentrations:100 nM and 1000 nM (sheet 'Lestaurtinib' of Supplementary Table 1),run:Lestaurtinib_02624_R2,Plate:MR020): 84.3 nM
potency estimated from few doses (MARK4; compound concentrations:100 nM and 1000 nM (sheet 'Lestaurtinib' of Supplementary Table 1),run:Lestaurtinib_02624_R3,Plate:MR020): 78.4 nM
potency estimated from few doses (MARK4; compound concentrations:100 nM and 1000 nM (sheet 'Lestaurtinib' of Supplementary Table 1),run:Lestaurtinib_02724_R3,Plate:MR021): 113 nM
potency estimated from few doses (MARK4; compound concentrations:100 nM and 1000 nM (sheet 'Lestaurtinib' of Supplementary Table 1),run:Lestaurtinib_02741_R2,Plate:MR023): 144 nM
potency estimated from few doses (MARK4; compound concentrations:100 nM and 1000 nM (sheet 'Lestaurtinib' of Supplementary Table 1),run:Lestaurtinib_02741_R3,Plate:MR023): 82.4 nM
potency estimated from few doses (MARK4; compound concentrations:100 nM and 1000 nM (sheet 'Lestaurtinib' of Supplementary Table 1),run:Lestaurtinib_02748_R1,Plate:MR024): 151 nM
potency estimated from few doses (MARK4; compound concentrations:100 nM and 1000 nM (sheet 'Lestaurtinib' of Supplementary Table 1),run:Lestaurtinib_02748_R2,Plate:MR024): 97.8 nM
potency estimated from few doses (MARK4; compound concentrations:100 nM and 1000 nM (sheet 'Lestaurtinib' of Supplementary Table 1),run:Lestaurtinib_02748_R3,Plate:MR024): 98.7 nM
potency estimated from few doses (MARK4; compound concentrations:100 nM and 1000 nM (sheet 'Lestaurtinib' of Supplementary Table 1),run:Lestaurtinib_02752_R1,Plate:MR025): 84.2 nM
potency estimated from few doses (MARK4; compound concentrations:100 nM and 1000 nM (sheet 'Lestaurtinib' of Supplementary Table 1),run:Lestaurtinib_02752_R3,Plate:MR025): 113 nM
potency estimated from few doses (MARK4; compound concentrations:100 nM and 1000 nM (sheet 'Lestaurtinib' of Supplementary Table 1),run:Lestaurtinib_02765_R1,Plate:MR026): 86.1 nM
potency estimated from few doses (MARK4; compound concentrations:100 nM and 1000 nM (sheet 'Lestaurtinib' of Supplementary Table 1),run:Lestaurtinib_02765_R3,Plate:MR026): 95.3 nM
potency estimated from few doses (MARK4; compound concentrations:100 nM and 1000 nM (sheet 'Lestaurtinib' of Supplementary Table 1),run:Lestaurtinib_02766_R1,Plate:MR027): 154 nM
potency estimated from few doses (MARK4; compound concentrations:100 nM and 1000 nM (sheet 'Lestaurtinib' of Supplementary Table 1),run:Lestaurtinib_02766_R2,Plate:MR027): 63.6 nM
potency estimated from few doses (MARK4; compound concentrations:100 nM and 1000 nM (sheet 'Lestaurtinib' of Supplementary Table 1),run:Lestaurtinib_02766_R3,Plate:MR027): 76.7 nM
potency estimated from few doses (MARK4; compound concentrations:100 nM and 1000 nM (sheet 'Lestaurtinib' of Supplementary Table 1),run:Lestaurtinib_02768_R1,Plate:MR028): 92.1 nM
potency estimated from few doses (MARK4; compound concentrations:100 nM and 1000 nM (sheet 'Lestaurtinib' of Supplementary Table 1),run:Lestaurtinib_02768_R3,Plate:MR028): 80.6 nM
potency estimated from few doses (MARK4; compound concentrations:100 nM and 1000 nM (sheet 'Lestaurtinib' of Supplementary Table 1),run:Lestaurtinib_02795_R1,Plate:MR022): 115 nM
potency estimated from few doses (MARK4; compound concentrations:100 nM and 1000 nM (sheet 'Lestaurtinib' of Supplementary Table 1),run:Lestaurtinib_02795_R2,Plate:MR022): 157 nM
potency estimated from few doses (MARK4; compound concentrations:100 nM and 1000 nM (sheet 'Lestaurtinib' of Supplementary Table 1),run:Lestaurtinib_02802_R2,Plate:MR029): 86 nM
potency estimated from few doses (MARK4; compound concentrations:100 nM and 1000 nM (sheet 'Lestaurtinib' of Supplementary Table 1),run:Lestaurtinib_02802_R3,Plate:MR029): 77.8 nM
potency estimated from few doses (MARK4; compound concentrations:100 nM and 1000 nM (sheet 'Lestaurtinib' of Supplementary Table 1),run:Lestaurtinib_02896_R2,Plate:MR030): 141 nM
potency estimated from few doses (MARK4; compound concentrations:100 nM and 1000 nM (sheet 'Lestaurtinib' of Supplementary Table 1),run:Lestaurtinib_02896_R3,Plate:MR030): 87.4 nM
potency estimated from few doses (MARK4; compound concentrations:100 nM and 1000 nM (sheet 'Lestaurtinib' of Supplementary Table 1),run:Lestaurtinib_03172_R1,Plate:MR031): 86.8 nM
potency estimated from few doses (MARK4; compound concentrations:100 nM and 1000 nM (sheet 'Lestaurtinib' of Supplementary Table 1),run:Lestaurtinib_03172_R2,Plate:MR031): 297 nM
potency estimated from few doses (MARK4; compound concentrations:100 nM and 1000 nM (sheet 'Lestaurtinib' of Supplementary Table 1),run:Lestaurtinib_03252_R1,Plate:MR032): 41.6 nM
potency estimated from few doses (MARK4; compound concentrations:100 nM and 1000 nM (sheet 'Lestaurtinib' of Supplementary Table 1),run:Lestaurtinib_03252_R2,Plate:MR032): 59.5 nM
potency estimated from few doses (MARK4; compound concentrations:100 nM and 1000 nM (sheet 'Lestaurtinib' of Supplementary Table 1),run:Lestaurtinib_03260_R1,Plate:MR033): 469 nM
potency estimated from few doses (MARK4; compound concentrations:100 nM and 1000 nM (sheet 'Lestaurtinib' of Supplementary Table 1),run:Lestaurtinib_03260_R2,Plate:MR033): 609 nM
potency estimated from few doses (MARK4; compound concentrations:100 nM and 1000 nM (sheet 'Lestaurtinib' of Supplementary Table 1),run:Lestaurtinib_03260_R3,Plate:MR033): 165 nM
potency estimated from few doses (NTRK1; compound concentrations:100 nM and 1000 nM (sheet 'Lestaurtinib' of Supplementary Table 1),run:Lestaurtinib_02339_R2,Plate:MR001): 1580 nM
potency estimated from few doses (NTRK1; compound concentrations:100 nM and 1000 nM (sheet 'Lestaurtinib' of Supplementary Table 1),run:Lestaurtinib_02339_R3,Plate:MR001): 1910 nM
potency estimated from few doses (NTRK1; compound concentrations:100 nM and 1000 nM (sheet 'Lestaurtinib' of Supplementary Table 1),run:Lestaurtinib_02364_R1,Plate:MR002): 893 nM
potency estimated from few doses (NTRK1; compound concentrations:100 nM and 1000 nM (sheet 'Lestaurtinib' of Supplementary Table 1),run:Lestaurtinib_02364_R2,Plate:MR002): 971 nM
potency estimated from few doses (NTRK1; compound concentrations:100 nM and 1000 nM (sheet 'Lestaurtinib' of Supplementary Table 1),run:Lestaurtinib_02364_R3,Plate:MR002): 789 nM
potency estimated from few doses (NTRK1; compound concentrations:100 nM and 1000 nM (sheet 'Lestaurtinib' of Supplementary Table 1),run:Lestaurtinib_02381_R1,Plate:MR004): 763 nM
potency estimated from few doses (NTRK1; compound concentrations:100 nM and 1000 nM (sheet 'Lestaurtinib' of Supplementary Table 1),run:Lestaurtinib_02381_R2,Plate:MR004): 626 nM
potency estimated from few doses (NTRK1; compound concentrations:100 nM and 1000 nM (sheet 'Lestaurtinib' of Supplementary Table 1),run:Lestaurtinib_02381_R3,Plate:MR004): 1330 nM
potency estimated from few doses (NTRK1; compound concentrations:100 nM and 1000 nM (sheet 'Lestaurtinib' of Supplementary Table 1),run:Lestaurtinib_02407_R1,Plate:MR005): 1580 nM
potency estimated from few doses (NTRK1; compound concentrations:100 nM and 1000 nM (sheet 'Lestaurtinib' of Supplementary Table 1),run:Lestaurtinib_02422_R1,Plate:MR006): 1590 nM
potency estimated from few doses (NTRK1; compound concentrations:100 nM and 1000 nM (sheet 'Lestaurtinib' of Supplementary Table 1),run:Lestaurtinib_02422_R2,Plate:MR006): 1420 nM
potency estimated from few doses (NTRK1; compound concentrations:100 nM and 1000 nM (sheet 'Lestaurtinib' of Supplementary Table 1),run:Lestaurtinib_02437_R2,Plate:MR007): 1490 nM
potency estimated from few doses (NTRK1; compound concentrations:100 nM and 1000 nM (sheet 'Lestaurtinib' of Supplementary Table 1),run:Lestaurtinib_02437_R3,Plate:MR007): 113 nM
potency estimated from few doses (NTRK1; compound concentrations:100 nM and 1000 nM (sheet 'Lestaurtinib' of Supplementary Table 1),run:Lestaurtinib_02438_R1,Plate:MR008): 1000 nM
potency estimated from few doses (NTRK1; compound concentrations:100 nM and 1000 nM (sheet 'Lestaurtinib' of Supplementary Table 1),run:Lestaurtinib_02438_R2,Plate:MR008): 1530 nM
potency estimated from few doses (NTRK1; compound concentrations:100 nM and 1000 nM (sheet 'Lestaurtinib' of Supplementary Table 1),run:Lestaurtinib_02443_R1,Plate:MR009): 796 nM
potency estimated from few doses (NTRK1; compound concentrations:100 nM and 1000 nM (sheet 'Lestaurtinib' of Supplementary Table 1),run:Lestaurtinib_02473_R1,Plate:MR010): 695 nM
potency estimated from few doses (NTRK1; compound concentrations:100 nM and 1000 nM (sheet 'Lestaurtinib' of Supplementary Table 1),run:Lestaurtinib_02473_R2,Plate:MR010): 826 nM
potency estimated from few doses (NTRK1; compound concentrations:100 nM and 1000 nM (sheet 'Lestaurtinib' of Supplementary Table 1),run:Lestaurtinib_02482_R2,Plate:MR011): 894 nM
potency estimated from few doses (NTRK1; compound concentrations:100 nM and 1000 nM (sheet 'Lestaurtinib' of Supplementary Table 1),run:Lestaurtinib_02482_R3,Plate:MR011): 649 nM
potency estimated from few doses (NTRK1; compound concentrations:100 nM and 1000 nM (sheet 'Lestaurtinib' of Supplementary Table 1),run:Lestaurtinib_02487_R2,Plate:MR012): 1150 nM
potency estimated from few doses (NTRK1; compound concentrations:100 nM and 1000 nM (sheet 'Lestaurtinib' of Supplementary Table 1),run:Lestaurtinib_02487_R3,Plate:MR012): 921 nM
potency estimated from few doses (NTRK1; compound concentrations:100 nM and 1000 nM (sheet 'Lestaurtinib' of Supplementary Table 1),run:Lestaurtinib_02496_R1,Plate:MR013): 946 nM
potency estimated from few doses (NTRK1; compound concentrations:100 nM and 1000 nM (sheet 'Lestaurtinib' of Supplementary Table 1),run:Lestaurtinib_02496_R2,Plate:MR013): 1400 nM
potency estimated from few doses (NTRK1; compound concentrations:100 nM and 1000 nM (sheet 'Lestaurtinib' of Supplementary Table 1),run:Lestaurtinib_02496_R3,Plate:MR013): 828 nM
potency estimated from few doses (NTRK1; compound concentrations:100 nM and 1000 nM (sheet 'Lestaurtinib' of Supplementary Table 1),run:Lestaurtinib_02566_R2,Plate:MR014): 898 nM
potency estimated from few doses (NTRK1; [1]): 810 nM
potency estimated from few doses (NTRK1; compound concentrations:100 nM and 1000 nM (sheet 'Lestaurtinib' of Supplementary Table 1),run:Lestaurtinib_02572_R3,Plate:MR015): 974 nM
potency estimated from few doses (NTRK1; compound concentrations:100 nM and 1000 nM (sheet 'Lestaurtinib' of Supplementary Table 1),run:Lestaurtinib_02577_R2,Plate:MR016): 1300 nM
potency estimated from few doses (NTRK1; [2]): 1000 nM
potency estimated from few doses (NTRK1; [3]): 1580 nM
potency estimated from few doses (NTRK1; compound concentrations:100 nM and 1000 nM (sheet 'Lestaurtinib' of Supplementary Table 1),run:Lestaurtinib_02601_R2,Plate:MR018): 673 nM
potency estimated from few doses (NTRK1; [4]): 924 nM
